Assay outcomes: PubChem, several laboratories
In the library only some 3.1% were active in any assay of this set; here they are far more common.
Peg3 prom inh – Peg3 promoter-driven luciferase inhibitors, primary screen, cell-based, HeLa, luciferase luminescence | inhibition, % at 20 µM | 1.7% of 360,000 active | HeLa PEG-Prom luciferase reporter, overnight | AID 588405, 2011;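 active = inhibition of at least 50% at 20 µM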
HIF-2a inh – HIF-2a reporter inhibitors, primary screen, luminescence, 786-0 RCC cells | 786-0 RCC cells HIF-2a reporter, luciferase luminescence, overnight | inhibition, % at 18.8 µM | 0.72% of 360,000 active;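 active = inhibition of the luminescence signal of 40% or more relative to plate controls, in a single-dose primary screen at 18.75 µM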
ABHD5 PLIN5 PPI – ABHD5-PLIN5 interaction inhibitors, primary screen, cell lysate, split luciferase complementation, luminescence; Split G. princeps luciferase complementation, 4 h; 0.78% of 360,000 active; Perilipin-5 (Homo sapiens) + 1-acylglycerol-3-phosphate O-acyltransferase ABHD5 (Homo …; inhibition, % at 4 µM;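 active = inhibition above the mean inhibition across every tested compound plus 3 SD, cut at about 22% in these data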;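 note: 0% = DMSO only wells and the 100% control is not disclosed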
TRPM1 prom inh – inhibitors of MITF-dependent TRPM1 promoter reporter, primary screen, cell-based, SK-MEL-5, single point, luciferase. SK-MEL-5 TRPM1 promoter luciferase, 24 h. AID 488899, 2010. inhibition, % at 12.5 µM. 0.83% of 330,000 active;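 active = mean inhibition across replicates of 60% or more, whatever share of single replicates reaches that level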
KKLEB tox – cytotoxicity in KKLEB CF airway cells, primary screen, cytotoxicity control for CF NF-kB inhibitor project, cell-based, uHTS, fluorescence assay plates; KKLEB CF airway cells viability, ATPlite luminescence, overnight; active compounds read low; cells stimulated with P. aeruginosa culture filtrate; activity change (cytotoxicity), % at 5 µM; 0.36% of 360,000 active;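 active = corrected activity change at or below -50% at 5 µM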
CF NFkB inh – inhibitors of PAF-induced NF-kB signaling, primary screen, cell-based, GFP fluorescence, uHTS. KKLEB NF-kB-GFP reporter, GFP fluorescence overnight. 0.86% of 360,000 active. AID 588850, 2011. inhibition, % at 5 µM;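 active = at least 50% inhibition at 5 µM, scaled per plate between neutral and stimulator controls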;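 note: PAF is a Pseudomonas aeruginosa culture filtrate used as stimulus; plate controls were PAF-stimulated DMSO wells for no effect and unstimulated DMSO wells for full effect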
Mdm2-MdmX confirm – retested Mdm2-MdmX interaction blockers, confirmation, cell-based, luminescence, single concentration, set 2; inhibition, % at 8 µM; shares compounds with HIF-2a inh; 99% of 740 active; SaOS-2 split-luciferase Mdm2/MdmX complementation; AID 504601, 2011;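 active = mean inhibition of the luminescence signal across two replicates at or above 26 percent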
HIF-2a conf – HIF-2a reporter inhibitor retest, confirmation, luminescence, 786-0 RCC cells | shares compounds with HIF-2a inh | HIF-2a luciferase reporter luminescence, overnight | inhibition, % at 18.8 µM | 56% of 1,800 active | AID 651580, 2012;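 active = mean inhibition across four replicates of at least 40 percent at the single tested concentration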
HIF-1a counter – HIF-1a luciferase reporter signal reduction – MiaPaCa-2 cells, single concentration, counter-screen for HIF-2a inhibitor project, confirmation | MiaPaCa-2 HIF-1a luciferase reporter, desferoxamine, overnight | 72% of 1,800 active | shares compounds with HIF-2a inh | inhibition, % at 18.8 µM;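 active = mean inhibition of the reporter signal across four replicates at the single tested dose of 50% or more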
Starred values were filed as active, the others as inactive; . = not tested or not shown.

SMILES | Peg3 prom inh | HIF-2a inh | ABHD5 PLIN5 PPI | TRPM1 prom inh | KKLEB tox | CF NFkB inh | HIF-2a conf | HIF-1a counter | others
Cn1ccnc1C(=O)c1cccc(Br)c1 | -55.2 | -37.5 | -0.6 | -6.2 | 5.6 | -3.4 | . | .
C[C@@H]1COC(=O)[C@H](NC(=O)OCC2c3ccccc3-c3ccccc32)C/C=C\C[C@@H](CC(=O)N[C@@H](CO)Cc2ccccc2)C(=O)N1 | -10.1 | -3.6 | 5.5 | 6.0 | -19.2 | 33.0 | . | .
NS(=O)(=O)c1ccc(Sc2nc3ccccc3s2)c([N+](=O)[O-])c1 | 36.6 | 15.8 | 3.4 | -7.8 | -52.6* | 82.5* | . | . | Mdm2-MdmX confirm=97.0*
CNC[C@@H](Cc1ccccc1)NC[C@@H](CC1CCCCC1)NCCCc1ccccc1 | 99.2* | 85.4* | 12.6 | 98.5* | -95.8* | 84.6* | 0.4 | 106.3* | Mdm2-MdmX confirm=103.2*
N#Cc1c(N2CCCC(O)C2)nc(N)c2c(N)nc3c(c12)CC(=O)N3C12CC3CC(CC(C3)C1)C2 (stereo not given) | 40.8 | 36.2 | 7.8 | 6.1 | -3.8 | 58.1* | . | . | Mdm2-MdmX confirm=91.0*
O=C(COC(=O)CCN1C(=O)C2CC=CCC2C1=O)NCCc1ccc(F)cc1 (stereo not given) | -6.7 | -2.1 | -2.4 | 6.3 | 21.6 | -41.6 | . | .
O=C(N/N=C/c1coc2ccc(Cl)cc2c1=O)c1ccncc1 | 0.5 | 22.3 | 8.5 | -13.1 | 12.3 | 45.4 | . | .
CCC(C(=O)NC1CCCC1)n1c(-c2ccncc2)nc2ccccc21 (stereo not given) | . | 5.3 | 0.8 | . | . | . | . | .
CC1C(=O)N2CCCc3cc(S(=O)(=O)N(C)c4ccccc4)cc1c32 (stereo not given) | 21.4 | 12.3 | 6.6 | 2.8 | -3.4 | -0.9 | . | .
CC(C)(C)[C@H]1C=C(C(=O)N2CCN(Cc3ccc4c(c3)OCO4)CC2)O[C@@H](OCc2ccc(CO)cc2)C1 | 11.3 | 8.6 | 6.6 | -21.8 | 4.3 | -21.6 | . | .
Nc1nc2cc(S(=O)(=O)NC3=NCCCCC3)ccc2s1 | 9.4 | 40.6* | -18.8 | 1.1 | -4.5 | -11.1 | -7.2 | -8.2
COc1cccc(-c2csc3ncnc(Sc4nnnn4C)c23)c1 | 88.5* | 47.4* | 10.4 | 71.1* | -12.5 | 46.6 | 42.6* | 98.4*
S=C(Nc1ccccc1)Nc1nc2ccccc2n1CCOc1ccccc1 | 40.1 | 90.4* | 6.8 | 19.8 | 4.7 | -4.1 | -63.6 | 97.4*
COC(=O)c1c(-c2ccccc2)csc1NC(=O)c1c(-c2ccccc2)noc1C | 15.5 | -3.5 | -8.4 | 13.6 | -9.7 | -13.0 | . | . | Mdm2-MdmX confirm=99.1*
COc1ccc(-c2c(-c3ccccc3)c(C(=O)C(=O)NCCCN(C)C)n3ccc4cc(OC)c(OC)cc4c23)cc1OC | -12.6 | 88.4* | 9.1 | 6.2 | -3.3 | -1.9 | 6.3 | 100.6*
O=C1c2cccc3c([N+](=O)[O-])ccc(c23)C(=O)N1c1ccc(Cl)cn1 | 105.4* | 30.9 | 3.9 | 34.1 | -11.3 | 9.4 | . | . | Mdm2-MdmX confirm=103.0*
O=C(C1CCCO1)N1CCN(S(=O)(=O)c2cc(F)ccc2F)CC1 (stereo not given) | 13.5 | 5.6 | -10.5 | 7.8 | 30.5 | -24.5 | . | .
COc1ccc(C(=O)c2no[n+]([O-])c2C(=O)c2ccc(OC)cc2)cc1 | 65.8* | 65.0* | -1.3 | 54.1 | -79.6* | 90.2* | 15.6 | 32.6
CC1CC(C)(C)C2=NCCN21 (stereo not given) | -5.1 | 4.4 | -4.2 | . | -4.2 | 2.1 | . | .
CC1=C(C(=O)OC(C)C)C(c2cccs2)C(C(=O)OC(C)C)=C(C)N1 | 24.4 | 9.0 | -11.4 | -5.6 | -4.2 | -6.2 | . | .
O=C(Nc1nc(-c2ccc(-c3ccccc3)cc2)cs1)c1cc([N+](=O)[O-])ccc1N1CCOCC1 | 0.1 | 62.0* | -1.9 | . | -5.6 | -4.8 | -78.1 | -7.2
COc1ccc(NC(=O)CSc2n[nH]c(-c3ccncc3)n2)cc1Cl | 5.4 | -4.9 | 5.8 | -0.2 | -8.5 | 18.7 | . | .
CCCCOc1ccc(C(=O)C(CN2CCOCC2)c2ccccc2)cc1 (stereo not given) | 96.5* | 86.9* | 4.0 | 33.0 | -37.7 | -18.1 | 25.4 | 104.8*
Cc1cc(C)c(C#N)c(SCc2nnc(-c3ccccc3)o2)n1 | 38.4 | 66.6* | 3.1 | 76.5* | -17.8 | 7.7 | 75.8* | 82.0*
O=C1NC(Cc2ccc(O)cc2)c2nc3cc(F)ccc3c(=O)n2-c2cc3ccccc3cc21 (stereo not given) | 47.5 | 21.1 | 0.1 | . | -10.6 | 17.7 | . | .
SMILES | Peg3 prom inh | HIF-2a inh | ABHD5 PLIN5 PPI | TRPM1 prom inh | KKLEB tox | CF NFkB inh | HIF-2a conf | HIF-1a counter | others
CCOc1c(OC(C)=O)ccc(/C=C/c2ccc3cccc(OC(C)=O)c3n2)c1[N+](=O)[O-] | -292.3 | -300.6 | -4.0 | -104.8 | 9.7 | 2.1 | . | .
CC1CCc2c(sc3nc(C(C)(C)C)nc(N4CCN(C(=O)CCl)CC4)c23)C1 (stereo not given) | 56.2* | 42.5* | 17.8 | 16.8 | -92.3* | 96.6* | 33.3 | 105.9*
CC1(C)C(=O)Nc2ccccc2N1C(=O)Cn1ncc(Cl)c(Cl)c1=O | 40.4 | 5.1 | 3.2 | 3.3 | 5.9 | 7.2 | . | . | Mdm2-MdmX confirm=57.8*
C=CCOc1ccc(C2NC(=O)c3ccccc3O2)cc1 (stereo not given) | -5.0 | -13.5 | -6.6 | -13.5 | 9.5 | -10.8 | . | .
Cc1ccc(S(=O)(=O)N2[C@@H](c3ccc(C(C)(C)C)cc3)C(C(=O)O)=CC[C@H]2c2ccc(Cl)cc2)cc1 | 24.9 | 13.4 | -11.4 | -1.8 | -6.9 | 24.7 | . | .
C1=CC2=NC34CCCCC3CC3=C(CCCC3)N4C2=CC1=NC1CCCCC1 (stereo not given) | 21.9 | 17.2 | 1.6 | 14.4 | 0.1 | 17.3 | . | . | Mdm2-MdmX confirm=52.0*
CC1(C(=O)O)CCCN(C(=O)c2ccc(F)cc2Cl)C1 (stereo not given) | 0.9 | -2.0 | 5.5 | . | -35.2 | 19.4 | . | .
CCOc1ccccc1CNC(=O)Cn1nc(C)c2c(C)n(-c3ccc(C)cc3)nc2c1=O | 22.5 | 8.3 | 3.2 | 48.7 | 0.2 | -0.7 | . | .
COC(=O)c1c(NC(=O)COc2ccc(Cl)cc2)sc2c1CC(C)(C)NC2(C)C | 98.7* | 52.0* | 4.6 | 81.6* | -57.0* | 33.0 | 9.1 | 99.2*
O=C(Nc1ccc([N+](=O)[O-])cc1)Nc1ccc(OC(F)F)c(Cl)c1 | 99.5* | 41.6* | -10.1 | 75.6* | -69.2* | 64.1* | -70.4 | 100.1*
Cc1nc(NC2=NCN(CCCN3CCOCC3)CN2)nc2c(C)cccc12 | 10.9 | 4.4 | 6.9 | 35.0 | 7.4 | -45.6 | . | . | Mdm2-MdmX confirm=66.2*
CS(=O)(=O)c1ccc(Cl)c(NC(=O)c2cccc(-n3cnnn3)c2)c1 | 24.4 | 50.9* | -9.2 | 20.3 | 4.8 | 0.9 | 8.2 | 23.4
